Source: PubChem BioAssay (National Center for Advancing Translational Sciences (NCATS))
Rows were chosen to be rich in hits. Some 9% of all compounds tested hit in one or more screens of this group.
Lamin A splicing = changes lamin A minigene splicing in HeLa cells; 0.01% of 200,000 active; Potency, µM (doses to about 46.1 µM), for inactives: at the highest dose ratio change, negative = inhibition, hits mostly inhibitors; HeLa LMNA splicing GFP/RFP minigene ratio, 48 h; AID 1487; active means well fitted inhibition curve with a large enough effect in the signal ratio, with a control signal flat, not every such curve was filed as active; inconclusive means small, poorly fitted or top-dose-only effect, or effect the other way, or a change in a side signal; the % refers to the signal ratio
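S3 HeLa stable clones carrying a lamin A-EGFP splicing minigene plus DsRed2 were seeded at 600 cells/well in Opti-MEM with 2% FBS, pin-dosed and incubated 48 h at 37°C. Acumen cytometry (488 nm) gave the GFP/RFP total-intensity ratio.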
Luc counter = Kinase-Glo luciferase inhibition (counter-screen). Q27757. Kinase-Glo luciferase, ATP luminescence, 8 min. Potency, µM (top dose mostly 38.3 µM), inactives show at the highest dose activity change, negative = inhibition, hits mostly inhibitors. 0.28% of 200,000 active; further: nearly all actives have a fitted effect of over 60% in size
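Inhibition of Kinase-Glo luciferase light generation was assessed at 10 uM ATP in pH 7.2 imidazole buffer, with luminescence measured after eight minutes at ambient temperature.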
HPGD inh = blocks human HPGD enzyme activity; P15428; purified HPGD, NADH fluorescence kinetic, PGE2 substrate; Potency, µM, without a hit: at the top dose activity change, negative = inhibition, usual class: inhibitors; 4.3% of 150,000 active; active means well fitted inhibition curve with a large enough effect, not every such curve was filed as active; inconclusive means small, poorly fitted or top-dose-only effect, or another doubt; inactive means no such curve, though single readings can be large or run the other way
Target sequence (P15428 whole entry, looked up): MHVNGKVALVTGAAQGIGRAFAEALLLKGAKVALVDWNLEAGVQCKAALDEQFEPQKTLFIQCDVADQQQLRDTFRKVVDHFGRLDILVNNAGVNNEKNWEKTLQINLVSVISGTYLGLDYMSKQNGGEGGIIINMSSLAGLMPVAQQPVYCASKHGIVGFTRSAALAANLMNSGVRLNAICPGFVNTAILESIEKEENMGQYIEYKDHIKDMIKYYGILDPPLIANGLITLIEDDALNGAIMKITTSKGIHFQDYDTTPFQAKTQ
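NADH formation kinetics: reaction with 30 uM PGE2 and 1 mM NAD+ (final), 20 nM enzyme, Tris-HCl pH 8 with Tween 20, after 15 min compound preincubation at room temperature. Fluorescence change, last versus first of five reads.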
ALDH1A1 block = ALDH1A1 (human) enzyme inhibition. P00352. Purified ALDH1A1, NADH fluorescence, propionaldehyde substrate. Potency, µM (series often up to 75.3 µM), without a hit: top-dose activity, negative = inhibition, hits mostly inhibitors. 7.3% of 220,000 active; active means well fitted inhibition curve with a large enough effect, not every such curve was filed as active; inconclusive means small, poorly fitted or top-dose-only effect, or another doubt; inactive means no such curve, though single readings can be large or run the other way;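 further: plate controls were no enzyme wells and a reference inhibitor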
Target sequence (P00352 whole entry, looked up): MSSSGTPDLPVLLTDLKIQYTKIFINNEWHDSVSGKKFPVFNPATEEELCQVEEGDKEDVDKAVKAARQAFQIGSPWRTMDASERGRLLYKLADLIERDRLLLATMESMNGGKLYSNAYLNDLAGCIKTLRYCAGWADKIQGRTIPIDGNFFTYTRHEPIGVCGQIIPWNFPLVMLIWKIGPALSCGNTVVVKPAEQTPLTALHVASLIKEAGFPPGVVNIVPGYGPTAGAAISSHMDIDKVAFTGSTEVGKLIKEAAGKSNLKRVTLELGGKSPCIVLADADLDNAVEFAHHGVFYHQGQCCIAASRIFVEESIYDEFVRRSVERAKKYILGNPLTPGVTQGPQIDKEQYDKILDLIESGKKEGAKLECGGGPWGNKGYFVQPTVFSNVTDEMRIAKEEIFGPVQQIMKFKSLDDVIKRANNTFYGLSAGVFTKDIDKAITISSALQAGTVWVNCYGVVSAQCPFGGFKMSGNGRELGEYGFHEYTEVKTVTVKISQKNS
IMPase Li inh = cell-permeable IMPase inhibitors with lithium potentiation; CHO-M1 cells, IP1 TR-FRET (IP-One), carbachol + lithium; Potency, µM (series often up to 59.4 µM), for inactives: at the top dose activity, negative = IMPase inhibition, hits mostly inhibitors; 0.35% of 210,000 active;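 further: IP1 builds up when IMPase is blocked and the TR-FRET signal falls; plate controls were basal vehicle for no effect and high inhibitor control for full effect; nearly all actives have a fitted effect of over 50% in size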
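Lithium-sensitised IP1 accumulation assay; M1-expressing CHO cells treated 30 min at 37C with compound. Competitive antibody detection by time-resolved FRET followed a 10 min room-temperature lysis step.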
Starred values were filed as active, the others as inactive; ? = inconclusive; nt = not tested or not shown; ! = not active in a repeat; [ ] = remark or other dose. Unless noted, the call rests on the fitted dose curve; in most records, active means well fitted curve in the direction sought with a large enough effect; inconclusive means small, poorly fitted or top-dose-only effect, or another doubt; inactive means no such curve, though single readings can be large; an effect the other way counts as inactive or inconclusive. Unless noted, on the % scale 0 is the no-effect control and ±100 the full control effect; potency means the concentration at half of the fitted maximal effect.

SMILES	Lamin A splicing	Luc counter	HPGD inh	ALDH1A1 block	IMPase Li inh
CC(=O)C1=C(C)NC2=C(C(=O)c3ccccc32)C1c1ccccc1 (stereo not drawn)	-7%[46 µM]	-4%	nt	?	13%
CC1CCCCN1C(=O)Nc1cccc(Cl)c1 (stereo not drawn)	1%	-5%	22µM*	22µM*	24%[38.3 µM]
O=C(Nc1ccccc1)OC1CC2CC1C1CCCC21 (stereo not drawn)	nt	6%	nt	-4%	16%
O=C(Nc1cccc(C(=O)OCc2cc(=O)n3c4c(sc3n2)CCCC4)c1)c1ccc(Cl)cc1	5%[46 µM]	nt	nt	nt	nt
O=c1[nH]c(S)nc2sc3c(c12)CCCC3	nt	1%	nt	4.5µM*	?
COc1cc(NC(=S)N2CCN(c3ccccn3)CC2)cc(OC)c1OC	nt	4%	nt	?	12%
O=C1C2C3C=CC(CC3)C2C(=O)N1/N=C/c1ccc(O)c(O)c1 (stereo not drawn)	?	1%	-19%	?	0%
O=C(CN1C(=O)C2C3C=CC(C3)C2C1=O)N1CCc2ccccc2C1 (stereo not drawn)	5%	2%	-10%	-7%	-11%[38.3 µM]
COc1ccc(NC(C)=O)cc1C#N	-10%[46 µM]	3%	nt	3.2µM*	-2%
CC1Cc2nc(SCC(=O)NC3CCCCC3)n(C)c(=O)c2S1 (stereo not drawn)	20%	-4%	40µM*	-102%	23%[38.3 µM]
O=C1c2cccnc2C(Nc2ccccc2)N1Cc1ccco1 (stereo not drawn)	10%	0%	?	22µM*	23%[38.3 µM]
CC(OC(=O)c1ccccc1O)C(=O)Nc1cccc(Cl)c1 (stereo not drawn)	?	0%	nt	?	7%
O=C(c1cc2c(s1)CCCC2)N1CCN(c2ccccc2)CC1	nt	nt	nt	22µM*	9%
Cc1nn(S(=O)(=O)c2ccc(C(C)(C)C)cc2)c(C)c1S(=O)(=O)N1CCCCCC1	13%[46 µM]	nt	nt	nt	nt
CC(C)(C)c1ccc(/C=C/C(=O)c2ccc(NC3=NCCCS3)cc2)cc1	?	4%	20µM*	20%	-16%
CN(C)c1ncnc2ccc(-c3cccc(C#N)c3)cc12	?	nt	nt	32µM*	22%
CC(=O)Nc1ccc(NC(=O)c2ccc(-n3c(C)ccc3C)cc2)cc1	15%	6%	25µM*	22µM*	13%
COc1cccc2c3c(c(=O)[nH]c12)CCC(C)(C)O3	-9%	-1%	16µM*	5%	35%[38.3 µM]
O=C1[C@H]2[C@H]3[C@H](O)[C@H](O)C/C(=N/OC[C@@H](O)COCc4ccco4)[C@@H]3CC[C@@H]2C(=O)N1C[C@@H]1CCCO1	nt	nt	nt	2%[13.5 µM]	nt
COc1ccc(/C=C(\C#N)C(=O)c2c(C)[nH]c3ccccc23)cc1OC	8%	1%	-2%	10%	16%
NC(N)=O	?	-1%	-8%	7%	1%
Cc1ccc(-c2noc(CCC(=O)N(C)c3ccccc3C)n2)cc1	?	8%	14µM*	-4%	6%[38.3 µM]
O=C(CN1CCCCC1)Nc1ccccc1-c1ccccc1	7%	2%	-19%	19µM*	57%[38.3 µM]
c1ccc2c(c1)OCC(c1nnc3sc(-c4cnccn4)nn13)O2 (stereo not drawn)	13%	-2%	25µM*	8.9µM*	20%[38.3 µM]
O=C(CSc1n[nH]c(-c2ccccc2)n1)NC(=O)NCc1ccco1	12%	8%	14µM*	-6%	-7%[38.3 µM]
SMILES	Lamin A splicing	Luc counter	HPGD inh	ALDH1A1 block	IMPase Li inh
CCOCCc1nn2c(=O)cc(COC(=O)COc3ccc(C)c(C)c3)nc2s1	1%[46 µM]	nt	nt	nt	nt
CC(NC(=O)/C(C#N)=C/c1cn[nH]c1-c1ccccc1)c1ccccc1 (stereo not drawn)	-5%	2%	14µM*	7.9µM*	8%[38.3 µM]
S=c1[nH]nc(-c2ccccn2)n1/N=C/c1ccccc1	4%	1%	?	-15%	-2%
COc1ccccc1CNC(=O)C(C)n1c(=O)cc(-c2ccccc2)c2c(C)nn(C)c21 (stereo not drawn)	-17%[46 µM]	nt	nt	nt	nt
COc1ccc(CC(=O)N2CC(=O)N(CCc3ccccc3)C(=O)C2)cc1	-6%	1%	-16%	10µM*	4%[38.3 µM]
CCCCCCC1CC(=O)NC(=O)N1 (stereo not drawn)	nt	nt	nt	6%	nt
CN(C)C(=O)c1cn(-c2ccccc2)nc1-c1cccc([N+](=O)[O-])c1	nt	2%	nt	8.9µM*	-4%
O=C(O)CP(=O)(O)O	?	-2%	32µM*!	8%	9%
COc1ccc(-c2nc3c(c4c2C[C@H](c2ccccc2)OC4)CN(C(=O)C2CCCCC2)CC3)c(C)c1	10%[9.22 µM]	-8%[7.66 µM]	-8%	?	1%
CC(=O)c1sc2nc(-c3ccc(C)cc3)c3c(c2c1N)CCCC3	0%	1%	?	?	-13%
c1ccc2c(c1)C(=Nn1cnnc1)c1ccccc1-2	-2%	1%	1%	?	23%[38.3 µM]
O=C1CSC(=Nc2ccc(Cl)cc2)N1Cc1cccnc1	nt	nt	nt	-11%	nt
O=C(NCCNc1ccc([N+](=O)[O-])cc1)c1cccc(Br)c1	0%	1%	-9%	7.1µM*	4%
CC(C)OC(=O)c1cccc(C(=O)OCc2ccco2)n1	?	-10%	-7%	8.9µM*	2%[38.3 µM]
N#CC(C#N)=C1C=CC=CN1/C(=C\c1ccco1)C(=O)c1ccc(-c2ccccc2)cc1	?	2%	-26%	-15%	21%
Cc1ccccc1C(=O)N1CCN(c2ccc(NC(=S)NC(=O)c3cccs3)cc2)CC1	nt	2%	nt	3%	10%
O=S(=O)(Cc1ccccc1)c1cnc2ccccc2n1	?	-5%	25µM*	?	14%[38.3 µM]
O=C(NCCn1cccc1)c1cccc2ccccc12	13%	-3%	32µM*	-4%	-5%[38.3 µM]
O=C(COC(=O)c1cccs1)c1ccc2ccccc2c1	-7%	-18%	?	2%	20%
C=CCSC1=N/C(=C\c2cc(OCC)c(OC(C)=O)c([N+](=O)[O-])c2)C(=O)S1	8%	?	6.3µM*	0%	0%
Cc1cccc(NCc2ccccc2O)c1	-2%	2%	22µM*	-30%	24%[38.3 µM]
C=CCn1c(=S)[nH]c2scc(-c3ccc(C)o3)c2c1=O	-12%[46 µM]	0%	nt	?	-19%
CCCCc1ccc(NC(=O)C2CCCO2)cc1 (stereo not drawn)	-7%	-2%	16µM*	1%	5%[38.3 µM]
O=C1C(=O)N(CNc2cccnc2)c2ccccc21	-3%	-1%	16µM*	-1%	-1%
